# Measurements published in PubChem BioAssay AID1159580 (chemical genetic matrix, 2015).
# The campaign covered roughly 5,500 compounds. About 2,000 (36%) were called active. About 18% were inconclusive and are not listed. Some of the results follow. Values without a mark were called inactive. Rule as the data show it: active = normalized growth mostly below about 0.91 (no sharp cut-off); inconclusive = no clear call, values can overlap the other calls; inactive = mostly above about 0.92.
# Experiment: chemical genetic growth profiling, strain panel (AID 1159580);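 also: tested at 20 µM; growth read once vehicle control cultures reached saturation at 30 °C; 1 = growth at the plate median or of vehicle wells; lower values mean less growth of the strain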
# Conditions: growth OD
# [1] = S. cerevisiae deletion strains, locus YAL013W, strain DEP1, hits give low values
# [2] = S. cerevisiae deletion strains, locus YBR021W, strain FUR4, hits give low values
# [3] = S. cerevisiae deletion strains, locus YBR229C, strain ROT2, hits give low values
# [4] = S. cerevisiae deletion strains, locus YCL029C, strain bik1, hits give low values
# [5] = S. cerevisiae deletion strains, locus YDL035C, strain GPR1, hits give low values
# [6] = S. cerevisiae deletion strains, locus YDL074C, strain BRE1, hits give low values
# [7] = S. cerevisiae deletion strains, locus YDL101C, strain DUN1, hits give low values
# [8] = S. cerevisiae deletion strains, locus YDL185W, strain tfp1, hits give low values
# [9] = S. cerevisiae deletion strains, locus YDL192W, strain arf1, hits give low values
# [10] = S. cerevisiae deletion strains, locus YDR101C, strain arx1, hits give low values
# [11] = S. cerevisiae deletion strains, locus YDR162C, strain NBP2, hits give low values
# [12] = S. cerevisiae deletion strains, locus YDR318W, strain mcm21, hits give low values
# [13] = S. cerevisiae deletion strains, locus YDR388W, hits give low values
# [14] = S. cerevisiae deletion strains, locus YDR502C, strain sam2, hits give low values
# [15] = S. cerevisiae deletion strains, locus YEL061C, strain CIN8, hits give low values
# [16] = S. cerevisiae deletion strains, locus YER110C, hits give low values
# [17] = S. cerevisiae deletion strains, locus YER155C, strain BEM2, hits give low values
# [18] = S. cerevisiae deletion strains, locus YER167W, strain BCK2, hits give low values
# [19] = S. cerevisiae deletion strains, locus YGL078C, strain dbp3, hits give low values
# [20] = S. cerevisiae deletion strains, locus YGL086W, strain mad1, hits give low values
# [21] = S. cerevisiae deletion strains, locus YGL248W, strain PDE1, hits give low values
# [22] = S. cerevisiae deletion strains, locus YGR135W, strain pre9, hits give low values
# [23] = S. cerevisiae deletion strains, locus YGR252W, strain gcn5, hits give low values
# [24] = S. cerevisiae deletion strains, locus YHR030C, strain SLT2, hits give low values
# [25] = S. cerevisiae deletion strains, locus YHR079C, strain IRE1 (second series), hits give low values
# [26] = S. cerevisiae deletion strains, locus YHR094C, strain hxt1, hits give low values
# [27] = S. cerevisiae deletion strains, locus YHR129C, strain ARP1, hits give low values
# [28] = S. cerevisiae deletion strains, locus YHR200W, strain rpn10, hits give low values
# [29] = S. cerevisiae deletion strains, locus YIL066C, strain RNR3, hits give low values
# [30] = S. cerevisiae deletion strains, locus YIL073C, strain SPO22, hits give low values
# [31] = S. cerevisiae deletion strains, locus YIL125W, strain kgd1, hits give low values
# [32] = S. cerevisiae deletion strains, locus YIR030C, strain dcg1, hits give low values
# [33] = S. cerevisiae deletion strains, locus YJL095W, strain BCK1, hits give low values
# [34] = S. cerevisiae deletion strains, locus YJL134W, strain LCB3, hits give low values
# [35] = S. cerevisiae deletion strains, locus YJL168C, strain set2, hits give low values
# [36] = S. cerevisiae deletion strains, locus YJL187C, strain SWE1 (second series), hits give low values
# [37] = S. cerevisiae deletion strains, locus YJR043C, strain POL32, hits give low values
# [38] = S. cerevisiae deletion strains, locus YKL068W, hits give low values
# [39] = S. cerevisiae deletion strains, locus YKR001C, strain vps1, hits give low values
# [40] = S. cerevisiae deletion strains, locus YLR039C, strain RIC1, hits give low values
# [41] = S. cerevisiae deletion strains, locus YLR058C, strain SHM2, hits give low values
# [42] = S. cerevisiae deletion strains, locus YLR102C, strain apc9, hits give low values
# [43] = S. cerevisiae deletion strains, locus YLR262C, strain YPT6, hits give low values
# [44] = S. cerevisiae deletion strains, locus YLR268W, strain sec22, hits give low values
# [45] = S. cerevisiae deletion strains, locus YLR330W, strain CHS5, hits give low values
# [46] = S. cerevisiae deletion strains, locus YLR342W, strain FKS1 (second series), hits give low values
# [47] = S. cerevisiae deletion strains, locus YLR371W, strain rom2, hits give low values
# [48] = S. cerevisiae deletion strains, locus YLR418C, strain cdc73, hits give low values
# [49] = S. cerevisiae deletion strains, locus YML016C, strain PPZ1, hits give low values
# [50] = S. cerevisiae deletion strains, locus YML032C, strain rad52, hits give low values
# [51] = S. cerevisiae deletion strains, locus YML124C, strain tub3, hits give low values
# [52] = S. cerevisiae deletion strains, locus YMR078C, strain ctf18, hits give low values
# [53] = S. cerevisiae deletion strains, locus YMR223W, strain ubp8, hits give low values
# [54] = S. cerevisiae deletion strains, locus YMR307W, strain GAS1, hits give low values
# [55] = S. cerevisiae deletion strains, locus YNL067W, strain RPL9B, hits give low values
# [56] = S. cerevisiae deletion strains, locus YNL153C, strain GIM3, hits give low values
# [57] = S. cerevisiae deletion strains, locus YNL233W, strain BNI4, hits give low values
# [58] = S. cerevisiae deletion strains, locus YNL250W, strain rad50, hits give low values
# [59] = S. cerevisiae deletion strains, locus YNL271C, strain bni1, hits give low values
# [60] = S. cerevisiae deletion strains, locus YNL298W, strain CLA4, hits give low values
# [61] = S. cerevisiae deletion strains, locus YNL307C, strain MCK1, hits give low values
# [62] = S. cerevisiae deletion strains, locus YNL322C, strain KRE1, hits give low values
# [63] = S. cerevisiae deletion strains, locus YNR052C, strain pop2, hits give low values
# [64] = S. cerevisiae deletion strains, locus YOL012C, strain htz1
# [65] = S. cerevisiae deletion strains, locus YOL147C, strain pex11, hits give low values
# [66] = S. cerevisiae deletion strains, locus YOR061W, strain CKA2, hits give low values
# [67] = S. cerevisiae deletion strains, locus YOR069W, strain VPS5, hits give low values
# [68] = S. cerevisiae deletion strains, locus YOR136W, strain idh2, hits give low values
# [69] = S. cerevisiae deletion strains, locus YOR144C, strain elg1, hits give low values
# [70] = S. cerevisiae deletion strains, locus YOR184W, strain ser1, hits give low values
# [71] = S. cerevisiae deletion strains, locus YOR316C, strain cot1, hits give low values
# [72] = S. cerevisiae deletion strains, locus YPR119W, strain clb2, hits give low values
# [73] = S. cerevisiae deletion strains, locus YPR141C, strain kar3, hits give low values
# [74] = S. cerevisiae deletion strains, locus YPR163C, strain tif3, hits give low values
# [75] = S. cerevisiae deletion strains, locus YPR167C, strain met16, hits give low values
# [76] = S. cerevisiae deletion strains, strain wtn01, hits give low values
compound,measurement,setting,value
COC(=O)[C@]1(C)CC[C@]2(C)CC[C@]3(C)C4=CCc5c(cc(O)c(O)c5C)[C@]4(C)CC[C@@]3(C)C2C1 (stereo not given in full),normalized growth,[1],0.992
same,normalized growth,[2],0.985
same,normalized growth,[3],0.989
same,normalized growth,[4],0.98
same,normalized growth,[5],0.968
same,normalized growth,[6],0.915
same,normalized growth,[7],0.975
same,normalized growth,"S. cerevisiae deletion strains, locus YDL134C, strain PPH21, hits give low values",1.01
same,normalized growth,[8],0.984
same,normalized growth,[9],0.968
same,normalized growth,[10],0.947
same,normalized growth,[11],0.992
same,normalized growth,[12],0.994
same,normalized growth,[13],0.983
same,normalized growth,[14],0.961
same,normalized growth,[15],0.991
same,normalized growth,[16],0.978
same,normalized growth,[17],0.992
same,normalized growth,[18],0.992
same,normalized growth,[19],0.981
same,normalized growth,[20],0.94
same,normalized growth,[21],0.985
same,normalized growth,"S. cerevisiae deletion strains, locus YGR078C, strain PAC10, hits give low values",0.971
same,normalized growth,[22],0.99
same,normalized growth,[23],1.09
same,normalized growth,[24],0.994
same,normalized growth,[25],0.982
same,normalized growth,[26],0.978
same,normalized growth,[27],0.962
same,normalized growth,[28],0.986
same,normalized growth,[29],0.969
same,normalized growth,[30],0.983
same,normalized growth,[31],0.975
same,normalized growth,[32],0.982
same,normalized growth,[33],0.958
same,normalized growth,[34],0.991
same,normalized growth,[35],0.978
same,normalized growth,[36],0.961
same,normalized growth,[37],0.989
same,normalized growth,"S. cerevisiae deletion strains, locus YKL009W, strain mrt4, hits give low values",1.03
same,normalized growth,[38],0.977
same,normalized growth,"S. cerevisiae deletion strains, locus YKL085W, strain MDH1 (second series), hits give low values",0.977
same,normalized growth,"S. cerevisiae deletion strains, locus YKL085W, strain MDH1, hits give low values",0.977
same,normalized growth,[39],0.937
same,normalized growth,[40],0.945
same,normalized growth,[41],0.983
same,normalized growth,[42],0.984
same,normalized growth,[43],0.938
same,normalized growth,[44],0.939
same,normalized growth,[45],0.988
same,normalized growth,[46],0.953
same,normalized growth,[47],0.955
same,normalized growth,[48],0.802 (active)
same,normalized growth,[49],0.982
same,normalized growth,[50],1.01
same,normalized growth,[51],0.98
same,normalized growth,[52],0.958
same,normalized growth,[53],0.984
same,normalized growth,"S. cerevisiae deletion strains, locus YMR263W, strain SAP30, hits give low values",0.998
same,normalized growth,[54],0.954
same,normalized growth,[55],0.998
same,normalized growth,[56],0.973
same,normalized growth,[57],0.951
same,normalized growth,[58],0.977
same,normalized growth,[59],0.979
same,normalized growth,[60],1.01
same,normalized growth,[61],0.962
same,normalized growth,[62],0.993
same,normalized growth,[63],0.985
same,normalized growth,[64],1.1
same,normalized growth,[65],0.998
same,normalized growth,[66],0.981
same,normalized growth,[67],0.984
same,normalized growth,[68],0.966
same,normalized growth,[69],0.973
same,normalized growth,[70],0.902
same,normalized growth,[71],0.983
same,normalized growth,[72],0.971
same,normalized growth,[73],0.968
same,normalized growth,[74],0.968
same,normalized growth,[75],0.976
same,normalized growth,[76],0.929
CC(=O)OCC1(C)CCC2(C)CCC3(C)C4=CCc5c(cc(OC(C)=O)c(OC(C)=O)c5C)C4(C)CCC3(C)C2C1 (stereo not given),normalized growth,[1],1.01
same,normalized growth,[2],0.994
same,normalized growth,[3],1.02
same,normalized growth,[4],1.01
same,normalized growth,[5],1.02
same,normalized growth,[6],1.04
same,normalized growth,[7],1.02
same,normalized growth,[8],1.01
same,normalized growth,[9],1.01
same,normalized growth,[10],0.974
same,normalized growth,[11],1.04
same,normalized growth,[12],1.01
same,normalized growth,[13],0.997
same,normalized growth,[14],0.984
same,normalized growth,[15],1.01
same,normalized growth,[16],0.999
same,normalized growth,[17],1.01
same,normalized growth,[18],1
same,normalized growth,[19],1
same,normalized growth,[20],0.998
same,normalized growth,[21],1.04
same,normalized growth,[22],1
same,normalized growth,[23],0.992
same,normalized growth,[24],1.02
same,normalized growth,[25],1
same,normalized growth,[26],1.02
same,normalized growth,[27],1.02
same,normalized growth,[28],1.01
same,normalized growth,[29],1.02
same,normalized growth,[30],1.02
same,normalized growth,[31],1
same,normalized growth,[32],1
same,normalized growth,[33],1.04
same,normalized growth,[34],1.01
same,normalized growth,[35],1.01
same,normalized growth,[36],1.02
same,normalized growth,[37],1.02
same,normalized growth,[38],1.01
same,normalized growth,[39],0.997
same,normalized growth,[40],1.03
same,normalized growth,[41],1.02
same,normalized growth,[42],1
same,normalized growth,[43],1.07
same,normalized growth,[44],1
same,normalized growth,[45],1.01
same,normalized growth,[46],1.01
same,normalized growth,[47],1.01
same,normalized growth,[48],1.07
same,normalized growth,[49],1.02
same,normalized growth,[50],1
same,normalized growth,[51],0.997
same,normalized growth,[52],1.01
same,normalized growth,[53],1.01
same,normalized growth,[54],1.07
same,normalized growth,[55],1.03
same,normalized growth,"S. cerevisiae deletion strains, locus YNL128W, strain TEP1, hits give low values",1.01
same,normalized growth,[56],1.02
same,normalized growth,[57],1.03
same,normalized growth,[58],1
same,normalized growth,[59],0.999
same,normalized growth,[60],1
same,normalized growth,[61],1
same,normalized growth,[62],1.02
same,normalized growth,[63],1.01
same,normalized growth,[64],1.15
same,normalized growth,[65],0.993
same,normalized growth,[66],1.02
same,normalized growth,[67],1.01
same,normalized growth,[68],0.998
same,normalized growth,[69],0.994
same,normalized growth,[70],1.04
same,normalized growth,[71],1
same,normalized growth,[72],1
same,normalized growth,[73],1.01
same,normalized growth,[74],1.02
same,normalized growth,[75],1
same,normalized growth,[76],1.03
same,normalized growth,"S. cerevisiae strains, strain wild type, hits give low values",0.992
